Assay outcomes: PubChem, National Center for Advancing Translational Sciences (NCATS)
SARS PLP yeast: qHTS of Yeast-based Assay for SARS-CoV PLP. S. cerevisiae expressing SARS-CoV PLpro, growth rescue. Potency, µM (highest dose often 32.9 µM), for the others: top-dose activity, positive = growth rescue, most hits filed as activators. 0.19% of 330,000 active. AID 485353, 2010; calls by dose curve; also: potency is read from the fitted curve at half-maximal effect; 0% is about no effect; nearly all actives have a fitted effect of over 55% in size
Pf growth 96h: Primary qHTS for delayed death inhibitors of the malarial parasite plastid, 96 hour incubation; P. falciparum luciferase reporter growth, 96 h; Potency, µM (highest dose often 28.7 µM), for inactives: top-dose activity change, negative = inhibition, actives largely listed as inhibitors; 6.9% of 320,000 active; AID 504834, 2011; also: potency is read from the fitted curve at half-maximal effect; % is scaled to controls: 0 for no effect and ±100 for the full control effect
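Cell-based qHTS: luciferase-tagged P. falciparum in erythrocytes (2% hematocrit, 0.05% parasitemia final) incubated with compounds for 96 hours, 37 C, 5% CO2; luciferase detection reagent then added and luminescence measured.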
CHX counter: Cycloheximide Counterscreen for Small Molecule Inhibitors of Shiga Toxin | 12% of 300,000 active | max response, % | cell reporter, cycloheximide protein synthesis inhibition counterscreen; in the data active = max response mostly above about 13%, no sharp cut-off; inactive = mostly below about 14%; also: read at 38.3 µM for the half of the compounds with a filed dose; 0% is about no effect
Pf growth 48h: Primary qHTS for delayed death inhibitors of the malarial parasite plastid, 48 hour incubation. 5.9% of 310,000 active. AID 504832, 2011. Potency, µM (highest dose often 28.7 µM), inactives show at the highest dose activity change, negative = inhibition, hits mostly inhibitors. P. falciparum luciferase growth in erythrocytes, 48 h; also: potency is read from the fitted curve at half-maximal effect; % is scaled to controls: 0 for no effect and ±100 for the full control effect
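Growth was read as firefly luciferase luminescence after a 48 h, 37 C, 5% CO2 exposure of compounds to reporter-bearing P. falciparum cultures (0.1% parasitemia, 2% hematocrit final) in Albumax-supplemented RPMI 1640.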
AMA1-RON2 inh: qHTS for Inhibitors of AMA1-RON; Towards Development of Antimalarial Drug Lead: Primary Screen | Plasmodium falciparum AMA1 (3D7) - RON2 peptide interaction | AID 720542, 2013 | Potency, µM (doses to about 58.2 µM), for inactives: at the highest dose activity change, negative = inhibition, hits mostly inhibitors | 0.2% of 360,000 active | AlphaScreen AMA1-biotinylated RON2 peptide binding;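 also: potency is read from the fitted curve at half-maximal effect; 0% = vehicle wells and -100% = peptide control; nearly all actives have a fitted effect of over 45% in size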
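AMA1 (3D7) with his tag at 25 nM final met compounds first, then biotinylated RON2 peptide at 25 nM; detection used donor plus acceptor beads, 10 µg/mL apiece, read by AlphaScreen after 30 min at room temperature.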
Shiga inhibitor: A qHTS for Small Molecule Inhibitors of Shiga Toxin; Vero cells, Shiga toxin protein synthesis inhibition reporter; inhibition, % at 38.7 µM; 9.2% of 290,000 active; AID 2315, 2010; in the data active = inhibition mostly above about 28%, no sharp cut-off; inactive = mostly below about 43%; also: 0% is about no effect
Starred values were filed as active, the others as inactive; u = inconclusive; x = not tested or not shown; [ ] = dose if it differs, or a comment. The list is not random: actives were taken first. Their share in the collection is about 19%. Unless noted, calls follow the shape of the dose curve; as a rule, active = well fitted curve in the direction sought with a large enough effect; inconclusive = small, poorly fitted or top-dose-only effect, or another doubt; inactive = no such curve, though single readings can be large; an effect the other way counts as inactive or inconclusive.

SMILES	SARS PLP yeast	Pf growth 96h	CHX counter	Pf growth 48h	AMA1-RON2 inh	Shiga inhibitor
Cc1ccc(/C=N/NC(=O)NC2CCCCC2)o1	-0.6%	-6.0%	20.9*	12.9%	-2.0%	41.5*
CCn1ccnc1CNC(=O)c1cc(COc2ccc(F)cc2F)on1	0.0%	-1.2%	5.3	u	21.0%	23.4
CSc1nnc(-c2ccccc2)o1	-2.5%	10.1%	-3.4	42.3%	-5.5%	47.9
O=C(Nc1ccc(N2CCCC2)cc1)c1ccccc1[N+](=O)[O-]	-0.4%	117.1%	19.1*	32.6%	-11.9%	80.2
CCC(=O)NCCc1nc2cc(NC(=O)c3ccc(Cl)cc3)ccc2n1C	-0.9%	312.0%	51.9*	185.6%	13.6%	63.7*
O=C(CSc1nc2ccccc2[nH]1)Nc1ccc2c(c1)OCCO2	-2.6%	3.5%	40.7*	30.1%	-4.4%	39.2
Cc1ccnc(NC(=O)c2cccc(S(=O)(=O)N3CCCC3)c2)c1	1.3%	40.8%	24.7*	48.5%	8.9%	22.4
CC1=NN(c2ccccc2)C(=O)C1c1ccccc1 (stereo not drawn)	14.1µM*	u	1.0	-18.8%	-13.2%	8.2
CCOC(=O)N1CCN(C2=C(NS(=O)(=O)c3ccc(NC(C)=O)cc3)C(=O)c3ccccc3C2=O)CC1	1.6%	9.28µM*	15.5	u	-26.2%	21.1
O=C(Cc1ccccc1)c1nc2ccccc2s1	-23.0%	u	74.4*	u	-3.1%	131.1*
COc1cccc(-c2nnc(-c3ccc(C(F)(F)F)cc3)o2)c1	-13.0%	219.6%	27.3*	246.1%	49.1%	49.2*
c1coc(C2=NC(c3ccco3)C(c3ccco3)N2)c1 (stereo not drawn)	x	x	x	x	-3.8%	x
O=C(N/N=C/c1ccc([N+](=O)[O-])o1)c1ccc2c(c1)OCO2	-8.3%	u	8.8	u	4.8%	8.8
Cn1cc(Cl)c(C(=O)Nc2nc3ccccc3s2)n1	-14.5%	269.7%	42.4*	230.4%	-5.8%	70.7*
O=C(C[n+]1cc(Br)cc(Br)c1)c1ccc(-c2ccccc2)cc1	16.1%	u	6.1	x	0.3%	33.8
O=C1c2ccc(-c3nc4ccccc4o3)cc2C(=O)N1Cc1ccccc1	x	x	x	x	-7.8%	x
CCC(=O)Nc1nc(C)c(-c2csc(Nc3cccc(C(=O)O)c3)n2)s1	-1.0%	u	10.8	98.2%	-25.4%	12.3
Cc1ccc(S(=O)(=O)N(C)C)cc1NC(=O)Nc1ccccc1	1.3%	16.8%	-3.4	4.15µM*	-8.6%	-9.6
N=c1c(C(=O)NCc2ccc3c(c2)OCO3)cc2c(=O)n3ccccc3nc2n1CC1CCCO1 (stereo not drawn)	-13.8%	u	8.5	u	-4.5%	-2.9
Cc1ccccc1-c1ccc(C(=O)NCc2ccccc2)o1	-27.8%	-9.9%	13.6*	17.2%	-17.7%	10.8
Cc1ccc(C)c(C(O)c2ncc(-c3ccccc3F)[nH]2)c1 (stereo not drawn)	x	x	x	x	-13.4%	x
CC(=O)N1CCN(S(=O)(=O)c2cccc(C(=O)NCc3ccc(F)cc3)c2)CC1	1.3%	x	x	x	3.5%	x
Nc1ccccc1N=Cc1c(O)n(CCC2=CCCCC2)c(=O)[nH]c1=O	-8.0%	u	61.6*	237.9%	28.4%	179.7*
O=C(O)CCC(=O)N1CCc2cc(S(=O)(=O)Nc3ccc4c(c3)OCCO4)ccc21	-4.6%	13.1µM*	8.3	x	-2.0%	11.8
O=C(COC(=O)CN1C(=O)C2CC=CCC2C1=O)Nc1cccc([N+](=O)[O-])c1 (stereo not drawn)	x	x	x	x	0.0%	x
SMILES	SARS PLP yeast	Pf growth 96h	CHX counter	Pf growth 48h	AMA1-RON2 inh	Shiga inhibitor
C=CCn1c(SCC(=O)NCCOC)nc2scc(-c3ccco3)c2c1=O	-0.9%	u	-2.2	u	u	-9.6
O=C(NCc1nc2ccccc2[nH]1)c1ccco1	0.3%	19.1%	11.0	31.2%	3.3%	-43.9
C=CCn1c(SCC(=O)Nc2ccc3c(c2)OCCO3)nc2cc(C(=O)O)ccc2c1=O	-1.0%	-16.8%	x	5.2%	-3.8%	x
COc1ccc(NS(=O)(=O)c2cc(NC(=O)/C=C/c3ccccc3OC)ccc2N2CCCCC2)cc1	-6.1%	1.04µM*	-2.0	1.04µM*	-20.8%	17.0
Cc1ccc(NC(=O)Nc2cc(S(=O)(=O)N(C)C)ccc2C)cc1	0.5%	-4.2%[5.75 µM]	1.6	11.9%	0.0%	39.8
O=C(O)CCS(=O)(=O)c1cc(Br)cc2c1N(C(=O)C1CC1)CC2	-0.5%	u	0.4	u	u	31.1
COc1nnc(-c2ccc(N3CCCCC3)c(N)c2)c2ccccc12	x	x	x	x	-3.0%	x
Cc1ccc(-c2nc(NC(=O)c3nn(C)cc3[N+](=O)[O-])sc2C)cc1	-11.4%	x	-4.6	9.1%	-0.7%	-15.3
NNC(=O)c1ccc(Cn2cc(Br)cn2)o1	0.1%	34.9%	27.2*	26.2%	10.2%	61.0*
O=C(CCc1nc2ccccc2[nH]1)Nc1ccc2c(c1)OCO2	-2.4%	8.4%	19.0*	-22.9%	-20.2%	106.6*
Cc1nc2cc(NC(=O)c3ccco3)ccc2n1C	-1.7%	131.8%	23.6*	111.5%	8.8%	18.9
O=C(COc1ccccc1)N1N=C(c2cccnc2)CC1(O)C(F)(F)F (stereo not drawn)	19.2%	0.928µM*	-2.1	u	5.0%	-18.6
COc1ccc(COC(=O)C2=C(C)NC(=O)NC2c2ccc(OC)c(OC)c2)cc1 (stereo not drawn)	0.1%	191.4%	-2.7	u	-5.4%	-15.9
COC(=O)c1cccnc1	x	-2.4%	-5.1	-17.7%	x	20.8
CCS(=O)(=O)Nc1ccc(-c2nc3cccnc3s2)cc1	1.4%	282.4%	40.7*	-7.5%	-1.2%	73.4*
CC(C)COC(=O)N(C)C[C@H]1OCc2cn(nn2)CCCC(=O)N([C@H](C)CO)C[C@@H]1C	x	x	x	x	2.4%	x
Cc1ccc(S(=O)(=O)NN=C2C3CC4CC(C3)CC2C4)cc1	-23.5%	9.5%	x	1.0%	11.9%	x
Cc1nn2c(N)c(-c3ccccc3)cnc2c1-c1ccccc1	-1.9%	58.0%	16.6*	42.7%	13.6%	31.2
O=C(Nc1ccc(C2CC2(Cl)Cl)cc1)c1ccccc1Br (stereo not drawn)	-80.7%	0.928µM*	44.6*	64.7%	5.4%	56.6*
Cc1ccccc1CC(=O)N1CCCC(CNC(=O)c2ccc(F)cc2)C1 (stereo not drawn)	-0.5%	u	16.0	-15.4%	-3.8%	33.8
O=C(Nc1ccc(C(=O)N2CCCCC2)cc1)c1ccccc1	x	x	x	x	15.0%	x
